Results on 21 compounds are retold here after PubChem BioAssay (NCATS).

Test [1] is described as follows: qHTS of pediatric cancer cell lines to identify multiple opportunities for drug repurposing: Primary screen for U-2 OS cells (AID 1347096). Also: nearly all actives have a fitted effect of over 50% in size. Also: potency is read from the fitted curve at half-maximal effect. To be noted: U-2 OS viability, CellTiter-Glo luminescence, 48 h; series mostly up to 46 µM. The gist of the method: (§1)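 Cells (500-1,000/well) rested 5 h, then received compounds for 48 h; metabolically active cells were measured by CellTiter-Glo luminescence. Final concentrations spanned up to 46 µM (MIPE, 11-point) or 0.59 nM-46 µM (NPC, 8-point) in primary screens, 11-point in follow-ups.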

Test [2] is described as follows: qHTS of pediatric cancer cell lines to identify multiple opportunities for drug repurposing: Primary screen for Saos-2 cells (AID 1347097). Also: nearly all actives have a fitted effect of over 40% in size. Also: potency is read from the fitted curve at half-maximal effect. To be noted: Saos-2 viability, CellTiter-Glo ATP luminescence, 48 h; series mostly up to 46 µM. In short, it runs like this: (§2)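 500-1,000 cells/well; 5 h pre-incubation 37 °C/5% CO2; compound pinned; 48 h; CellTiter-Glo, 15 min RT; luminescence. MIPE 11-pt from 0.78 nM, NPC 8-pt from 0.59 nM final. Bortezomib 2.3 µM final as positive control.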
A general note: In qHTS, concentration-response curves come from the screen itself.

The nature of test [3]: qHTS of pediatric cancer cell lines to identify multiple opportunities for drug repurposing: Primary screen for NB1643 cells (AID 1347099). Also: nearly all actives have a fitted effect of over 50% in size. Also: potency is read from the fitted curve at half-maximal effect. The following applies: NB1643 neuroblastoma viability, CellTiter-Glo luminescence, 48 h; series mostly up to 46 µM. In short, it runs like this: as §2
Test [4] in a line: qHTS of pediatric cancer cell lines to identify multiple opportunities for drug repurposing: Primary screen for LAN-5 cells (AID 1347100). To be noted: LAN-5 neuroblastoma viability, CellTiter-Glo luminescence, 48 h; series mostly up to 46 µM. The gist of the method: as §1
The nature of test [5]: qHTS of pediatric cancer cell lines to identify multiple opportunities for drug repurposing: Primary screen for BT-12 cells (AID 1347101). Also: nearly all actives have a fitted effect of over 25% in size. Also: potency is read from the fitted curve at half-maximal effect. The following applies: BT-12 viability, CellTiter-Glo luminescence, 48 h; series mostly up to 57.3 µM. In short, it runs like this:
as §1

Test [6] is described as follows: qHTS of pediatric cancer cell lines to identify multiple opportunities for drug repurposing: Primary screen for Rh18 cells (AID 1347102). Also: nearly all actives have a fitted effect of over 65% in size. Also: potency is read from the fitted curve at half-maximal effect. To be noted: Rh18 rhabdomyosarcoma viability, CellTiter-Glo luminescence, 48 h; series mostly up to 46 µM. The gist of the method: as §1
The nature of test [7]: qHTS of pediatric cancer cell lines to identify multiple opportunities for drug repurposing: Primary screen for OHS-50 cells (AID 1347103). Also: nearly all actives have a fitted effect of over 40% in size. Also: potency is read from the fitted curve at half-maximal effect. The following applies: OHS-50 osteosarcoma viability, CellTiter-Glo luminescence, 48 h; series mostly up to 57.3 µM. The gist of the method:
as §1

Test [8] can be described thus: qHTS of pediatric cancer cell lines to identify multiple opportunities for drug repurposing: Primary screen for RD cells (AID 1347104). Also: nearly all actives have a fitted effect of over 55% in size. Also: potency is read from the fitted curve at half-maximal effect. To be noted: RD rhabdomyosarcoma viability, CellTiter-Glo luminescence, 48 h; series mostly up to 46 µM. In short, it runs like this: as §2
Test [9] is described as follows: qHTS of pediatric cancer cell lines to identify multiple opportunities for drug repurposing: Primary screen for MG 63 (6-TG R) cells (AID 1347105). Also: nearly all actives have a fitted effect of over 50% in size. Also: potency is read from the fitted curve at half-maximal effect. To be noted: MG 63 (6-TG R) viability, CellTiter-Glo, 48 h; series mostly up to 46 µM. The gist of the method:
as §2

The nature of test [10]: qHTS of pediatric cancer cell lines to identify multiple opportunities for drug repurposing: Primary screen for SK-N-SH cells (AID 1347098).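 Also: DMSO served as neutral control and bortezomib at 2.3 µM as positive control; nearly all actives have a fitted effect of over 65% in size.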 To be noted: SK-N-SH viability, CellTiter-Glo luminescence, 48 h; series mostly up to 57 µM. The gist of the method:
as §1

Inconclusive results are not listed. Activity calls are given as the source filed them. Calls follow the shape of the dose curve; as a rule, active = well fitted curve in the direction sought with a large enough effect; inconclusive = small, poorly fitted or top-dose-only effect, or another doubt; inactive = no such curve, though single readings can be large; an effect the other way counts as inactive or inconclusive.

With `CC(=O)NC(=O)c1ccccc1O`, the Potency entry in test [1], in [2], in test [3], in test [4], in test [5] and in test [6] was “inactive” throughout. In addition, the Potency result in test [7], in test [8] and in [9] was “inactive” each time.
Consider `O=C(O)CCc1nc2ccccc2[nH]1`, for which the Potency result in test [1], in test [2], in test [3], in test [4], in test [5] and in test [6] was “inactive” in each case. In addition, the Potency entry in test [7], in [8] and in test [9] was “inactive” each time.
With `CC(C)(C)CC(C)(C)c1ccc(O)c(-n2nc3ccccc3n2)c1`, the Potency entry in test [1], in test [2], in [3], in test [4], in test [5] and in test [6] was “inactive” throughout. Moreover, the Potency entry in test [8] and in test [9] was “inactive” each time.
`N#C/C(=C1\SCC(c2ccccc2Cl)S1)n1ccnc1` (centres undefined): the Potency result in [1], in test [2], in [3], in [4], in test [5] and in [6] was “inactive” each time. Also, the Potency entry in test [8] and in [9] was “inactive” in each case.
As for `NS(=O)(=O)c1ccc(Cl)c(S(N)(=O)=O)c1`, the Potency result in test [1], in [2], in test [3], in test [4], in test [5] and in test [6] was “inactive” each time. In addition, the Potency result in [7], in [8] and in [9] was “inactive” throughout.
As for `CCN1CCCC(OC(=O)C(c2ccccc2)c2ccccc2)C1` (centres undefined), the Potency result in test [1], in test [2], in test [3], in test [4], in [5] and in test [6] was “inactive” throughout. Further, the Potency entry in test [7], in test [8] and in test [9] was “inactive” in each case.
With `CC(=O)Nc1ccc(CC(=O)O)cc1`, the Potency result in [1], in test [2], in test [3], in test [4], in test [5] and in test [6] was “inactive” in each case. Also, the Potency result in test [7], in [8] and in test [9] was “inactive” each time.
As for `COc1ccc2c(c1)c1c3n2CCN(C)C3=NCC1`, the Potency result in test [1], in [2], in test [3], in [4], in test [5] and in test [6] was “inactive” in each case. The Potency result in test [7], in test [8] and in test [9] was “inactive” throughout.
Turning to `Cn1c(=O)c2[nH]c(Br)nc2n(C)c1=O`, the Potency result in test [1], in test [2], in test [3], in test [5], in test [6] and in [7] was “inactive” throughout. Besides, the Potency result in test [8] and in test [9] was “inactive” each time.
For the compound `CC(=O)Nc1ncc([N+](=O)[O-])s1`, the Potency entry in [1], in test [10], in test [3], in test [4], in test [5] and in test [6] was “inactive” throughout. Also, the Potency entry in [7], in test [8] and in test [9] was “inactive” in each case.
For the compound `CCN1CCN(C(=O)N[C@@H](C(=O)N[C@@H]2C(=O)N3C(C(=O)O)=C(CSc4nnnn4C)CS[C@H]23)c2ccc(O)cc2)C(=O)C1=O`, the Potency result in test [1], in test [10], in test [3], in test [4], in test [5] and in test [6] was “inactive” throughout. In addition, the Potency entry in test [7], in test [8] and in test [9] was “inactive” throughout.
Consider `CCN1/C(=C/C=C/c2sc3ccccc3[n+]2CC)Sc2ccccc21`, for which the Potency in test [1] was 9.2 µM (active); in [2], 0.92 µM (active); in test [3], 2.91 µM (active); in [5], 0.601 µM (active); in test [6], 1.03 µM (active); in [7], 0.601 µM (active). Besides, the Potency was 1.16 µM (active) in test [8] and 1.84 µM (active) in test [9].
Turning to `CC(=O)Nc1ccc(S(=O)(=O)Nc2ccc([N+](=O)[O-])cc2)cc1`, the Potency entry in [1], in [2], in test [3], in test [5], in [6] and in [7] was “inactive” in each case. Besides, the Potency entry in [8] and in test [9] was “inactive” each time.
Consider `CC(C)Cn1cnc2c1c(=O)n(C)c(=O)n2C`, for which the Potency result in test [1], in [10], in test [3], in test [4], in test [5] and in test [6] was “inactive” in each case. The Potency entry in [7] and in test [8] was “inactive” throughout.
As to `CN(Cc1ccc(C(C)(C)C)cc1)Cc1cccc2ccccc12`, the Potency result in test [1], in test [10], in test [3], in test [4], in test [5] and in [6] was “inactive” each time. Also, the Potency entry in test [8] was “inactive”.
As to `CC(=O)N[C@@H](CCC(=O)O)C(=O)O`, the Potency result in test [1], in test [10], in test [3], in test [4], in test [5] and in [6] was “inactive” in each case. The Potency entry in test [7], in test [8] and in test [9] was “inactive” in each case.
Turning to `O=C(c1ccc(F)cc1)C1CCN(CCn2c(=S)[nH]c3ccccc3c2=O)CC1`, the Potency result in test [1], in [2] and in test [9] was “inactive” in each case.
With `COc1ccc(-c2cc(C(F)F)nn2-c2ccc(S(N)(=O)=O)cc2)cc1F`, the Potency result in [1], in test [10], in test [3], in test [4], in test [5] and in test [6] was “inactive” throughout. In addition, the Potency entry in test [7], in [8] and in test [9] was “inactive” in each case.
Regarding `O=[N+]([O-])c1cccc(S(=O)(=O)NCCNS(=O)(=O)c2cccc([N+](=O)[O-])c2)c1`, the Potency result in [1], in test [10], in test [3], in test [4], in test [5] and in test [6] was “inactive” throughout. The Potency entry in [8] and in test [9] was “inactive” in each case.
With `O=C(O)Cc1csc(-c2ccc(Cl)cc2)n1`, the Potency result in test [1], in test [10], in test [3], in test [4], in test [5] and in [6] was “inactive” each time. The Potency entry in [7], in [8] and in test [9] was “inactive” throughout.
Take `COc1cc(C)nc(-n2nc(C)cc2OC)n1`: the Potency entry in test [1], in test [10], in test [3], in test [4], in test [5] and in test [6] was “inactive” each time. Moreover, the Potency entry in test [7], in test [8] and in test [9] was “inactive” each time.
